# From PubChem BioAssay (EPA / NIEHS)
# “And” between values parts separate entries of the source, which are not always exact repeats. Equal entries are not always repeated. Results filed as inconclusive are left out. The source holds several records for some structures; these can differ, active in one and inactive in another. The source made the active and inactive calls. The calls were made as follows: active = hit-call score of the fitted dose curve at least 0.9, where 1 is the maximum; inconclusive = response in the unintended direction; inactive = score below 0.9.
# Tests used:
# [1] = ACEA_AR_agonist_AUC_viability: ACEA Biosciences xCELLigence Real-Time Cell Analysis on Androgen Receptor Agonism for Viability (AID 2283775);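 as to AC50: viability read 80 hours after compound addition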
# Outline: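 22Rv1 cells; impedance growth kinetics; 8-pt 1:4 dilutions from 100 uM top final, ≤0.5% DMSO; n = 2; 80 h read; AUC viability, loss-of-signal vs DMSO.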
# [2] = ACEA_ER_AUC_viability: ACEA Biosciences xCELLigence Real-Time Cell Analysis on Estrogen Receptor Agonism for Viability (AID 2283782);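 also: hit means loss of impedance signal meaning reduced cell growth or viability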
# Outline: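 Read-out: real-time electrical impedance (RT-CES) area under curve, loss of signal taken as reduced viability, normalized to DMSO baseline. T-47D cells, charcoal-stripped serum medium, compounds up to 100 uM final, continuous exposure, 80 h.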
# [3] = ACEA_AR_antagonist_AUC_viability: ACEA Biosciences xCELLigence Real-Time Cell Analysis on Androgen Receptor Antagonism for Viability (AID 2283776);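 also: area under impedance growth curve at 80 h after dosing as viability; hits lower the growth signal relative to DMSO meaning cytotoxicity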
# Outline: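 22Rv1 human prostate cancer cells were seeded on electrode plates, monitored overnight, then exposed to eight 1:4 dilutions from 100 uM final. Impedance-based growth kinetics at 80 h gave an AUC viability endpoint normalized to DMSO.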
# AR (gene 367) [4] = biological target: AR (gene 367) (UniProt P10275); experiment: ACEA_AR_antagonist_80hr: ACEA Biosciences xCELLigence Real-Time Cell Analysis on Androgen Receptor Antagonism for Proliferation (AID 2283787);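 also: hits lower the impedance growth signal relative to DMSO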
# AR (gene 367), sequence (P10275 whole entry, looked up): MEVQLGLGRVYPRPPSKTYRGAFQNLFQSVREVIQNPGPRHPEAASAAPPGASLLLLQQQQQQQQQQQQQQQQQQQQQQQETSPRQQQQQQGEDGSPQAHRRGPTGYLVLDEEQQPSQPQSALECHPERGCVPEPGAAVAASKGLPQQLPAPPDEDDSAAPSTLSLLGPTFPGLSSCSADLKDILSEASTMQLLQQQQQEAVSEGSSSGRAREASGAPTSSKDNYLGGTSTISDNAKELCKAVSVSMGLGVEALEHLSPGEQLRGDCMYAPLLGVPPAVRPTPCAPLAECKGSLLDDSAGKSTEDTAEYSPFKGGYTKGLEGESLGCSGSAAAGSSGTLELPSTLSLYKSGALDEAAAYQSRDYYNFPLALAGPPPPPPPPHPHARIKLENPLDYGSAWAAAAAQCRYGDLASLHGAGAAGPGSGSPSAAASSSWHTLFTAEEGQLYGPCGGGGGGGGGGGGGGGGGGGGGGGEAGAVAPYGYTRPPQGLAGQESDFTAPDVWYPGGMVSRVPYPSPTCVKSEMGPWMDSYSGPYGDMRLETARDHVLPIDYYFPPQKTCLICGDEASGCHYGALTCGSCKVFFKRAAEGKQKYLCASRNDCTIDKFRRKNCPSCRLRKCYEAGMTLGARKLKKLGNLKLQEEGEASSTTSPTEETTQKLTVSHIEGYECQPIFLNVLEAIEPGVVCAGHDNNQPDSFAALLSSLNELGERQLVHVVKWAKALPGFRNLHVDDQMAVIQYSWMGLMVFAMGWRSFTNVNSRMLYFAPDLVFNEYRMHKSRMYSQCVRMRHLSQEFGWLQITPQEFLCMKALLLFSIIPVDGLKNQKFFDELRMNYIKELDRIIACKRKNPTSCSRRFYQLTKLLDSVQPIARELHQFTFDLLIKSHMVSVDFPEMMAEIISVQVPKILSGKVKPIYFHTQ
# Outline: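 Measures real-time proliferation of 22Rv1 prostate cancer cells by electrode impedance at 80 hours after dosing. Test articles ran at eight concentrations (1:4 steps, top 100 uM final) in biological duplicate.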
# AR (gene 367) [5] = biological target: AR (gene 367) (UniProt P10275); experiment: ACEA_AR_agonist_80hr: ACEA Biosciences xCELLigence Real-Time Cell Analysis on Androgen Receptor Agonism for Proliferation (AID 2283783);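 also: hits increase impedance growth signal above DMSO baseline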
# Outline: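 Impedance (RT-CES) growth signal at 80 h post-dose; 22Rv1 cells, 8-pt 1:4 series, top 100 uM final, DMSO ≤0.5%; duplicate plates; gain-of-signal fit relative to DMSO baseline.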
# [6] = STM_H9_NormalizedViability: Cytotoxicity Assessment at 120 hours in the Stemina devTOX quickPredict H9 human embryonic stem cell (hESC)-based Assay (AID 2283784)
# Outline: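 Viability endpoint: background-corrected CellTiter-Fluor RFU expressed relative to the 0.1% DMSO mean on each plate. Undifferentiated H9 cells were treated with daily re-dosing and media change, and loss of signal was fitted.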
# [7] = ATG_M_06_XSP2: Attagene TRANS-FACTORIAL Multi-Species (XSP2) HepG2 Assay for M06 Transcription Factor (Internal Marker) (AID 2283811);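 also: internal background marker reporter mRNA measured by RT-PCR and capillary electrophoresis; hits are increases in signal above the DMSO baseline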
# Outline: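 Readout: fluorescent reporter-mRNA peaks by capillary electrophoresis after RT-PCR and HpaI digest, scored upward relative to DMSO. Transfected HepG2, 24 h chemical exposure, with 3 nM 6-alpha-fluorotestosterone and 1.5 nM norgestrel added.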
# [8] = test system: turtle Estrogen Receptor (ERa), gene 101933533; experiment: ATG_trERa_XSP2: Attagene TRANS-FACTORIAL Multi-Species (XSP2) HepG2 Assay for turtle Estrogen Receptor (ERa) (AID 2283812);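 also: actives raise reporter signal above DMSO so AC50 reflects agonist activity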
# Outline: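 Readout is reporter mRNA quantified by RT-PCR with capillary electrophoresis after 24 h compound exposure, increase relative to DMSO. Uses transiently transfected human HepG2 liver cells carrying a chimeric turtle ERa-Gal4 receptor driving GAL4-UAS reporters.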
# [9] = biological target: Estrogen receptor beta (Homo sapiens) (UniProt Q92731); experiment: ATG_hERb_XSP2: Attagene TRANS-FACTORIAL Multi-Species (XSP2) HepG2 Assay for human Estrogen Receptor (ERb) (AID 2283813);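 also: actives raise reporter mRNA above DMSO so AC50 reflects agonist induction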
# Estrogen receptor beta (Homo sapiens), sequence (Q92731 whole entry, looked up, the tested form may be a part): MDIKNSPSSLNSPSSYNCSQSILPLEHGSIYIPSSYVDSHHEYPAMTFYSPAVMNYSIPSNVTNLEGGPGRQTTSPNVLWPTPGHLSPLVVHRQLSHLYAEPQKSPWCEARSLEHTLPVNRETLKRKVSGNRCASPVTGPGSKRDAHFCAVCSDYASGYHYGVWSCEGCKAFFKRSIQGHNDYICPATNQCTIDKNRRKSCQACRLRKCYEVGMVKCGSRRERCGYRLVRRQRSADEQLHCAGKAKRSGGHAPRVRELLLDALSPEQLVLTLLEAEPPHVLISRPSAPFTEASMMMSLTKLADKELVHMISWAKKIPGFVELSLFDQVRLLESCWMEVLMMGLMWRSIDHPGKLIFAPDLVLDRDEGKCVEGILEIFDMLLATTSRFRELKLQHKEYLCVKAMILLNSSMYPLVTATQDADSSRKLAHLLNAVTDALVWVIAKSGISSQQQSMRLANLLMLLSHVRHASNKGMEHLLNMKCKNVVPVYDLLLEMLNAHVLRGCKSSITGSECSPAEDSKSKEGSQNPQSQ
# Outline: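 Transient TRANS reporter system in HepG2: after 24 h of chemical, RNA is reverse-transcribed, reporter cDNA amplified, FAM-labelled and sized by capillary electrophoresis. Induction of the human ERb-Gal4 reporter is measured relative to DMSO.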
# [10] = biological target: zebrafish Estrogen Receptor (ER1), esr1 (gene 259252) (UniProt P57717); experiment: ATG_zfER1_XSP2: Attagene TRANS-FACTORIAL Multi-Species (XSP2) HepG2 Assay for zebrafish Estrogen Receptor (ER1) (AID 2283816)
# zebrafish Estrogen Receptor (ER1), esr1 (gene 259252), sequence (P57717 whole entry, looked up, the tested form may be a part): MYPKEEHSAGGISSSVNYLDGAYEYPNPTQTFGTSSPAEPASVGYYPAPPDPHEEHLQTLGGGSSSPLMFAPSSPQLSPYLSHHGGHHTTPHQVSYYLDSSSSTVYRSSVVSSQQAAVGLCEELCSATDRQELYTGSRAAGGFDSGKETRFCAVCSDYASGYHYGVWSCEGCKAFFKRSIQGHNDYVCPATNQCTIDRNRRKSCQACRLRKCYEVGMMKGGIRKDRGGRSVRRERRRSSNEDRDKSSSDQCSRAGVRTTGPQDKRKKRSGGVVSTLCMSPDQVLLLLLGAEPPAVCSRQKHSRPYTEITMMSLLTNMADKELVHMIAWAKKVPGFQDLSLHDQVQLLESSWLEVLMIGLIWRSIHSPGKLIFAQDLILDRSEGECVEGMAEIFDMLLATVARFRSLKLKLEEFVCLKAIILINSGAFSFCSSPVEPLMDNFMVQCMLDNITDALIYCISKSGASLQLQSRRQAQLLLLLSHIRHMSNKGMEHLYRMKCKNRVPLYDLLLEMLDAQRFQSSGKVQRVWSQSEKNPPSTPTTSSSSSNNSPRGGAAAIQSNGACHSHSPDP
# Outline: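 After 24 h compound exposure, RNA from transfected HepG2 cells was reverse-transcribed and reporter transcripts resolved by capillary electrophoresis. The TRANS format reads exogenous zebrafish ER1-Gal4 chimera activity on GAL4-UAS elements; gain of signal against DMSO.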
# [11] = biological target: chicken Estrogen Receptor (ERa), ESR1 (gene 396099) (UniProt P06212); experiment: ATG_chERa_XSP2: Attagene TRANS-FACTORIAL Multi-Species (XSP2) HepG2 Assay for chicken Estrogen Receptor (ERa) (AID 2283817);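 also: actives raise reporter signal above DMSO so AC50 reflects ER activation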
# chicken Estrogen Receptor (ERa), ESR1 (gene 396099), sequence (P06212 whole entry, looked up, the tested form may be a part): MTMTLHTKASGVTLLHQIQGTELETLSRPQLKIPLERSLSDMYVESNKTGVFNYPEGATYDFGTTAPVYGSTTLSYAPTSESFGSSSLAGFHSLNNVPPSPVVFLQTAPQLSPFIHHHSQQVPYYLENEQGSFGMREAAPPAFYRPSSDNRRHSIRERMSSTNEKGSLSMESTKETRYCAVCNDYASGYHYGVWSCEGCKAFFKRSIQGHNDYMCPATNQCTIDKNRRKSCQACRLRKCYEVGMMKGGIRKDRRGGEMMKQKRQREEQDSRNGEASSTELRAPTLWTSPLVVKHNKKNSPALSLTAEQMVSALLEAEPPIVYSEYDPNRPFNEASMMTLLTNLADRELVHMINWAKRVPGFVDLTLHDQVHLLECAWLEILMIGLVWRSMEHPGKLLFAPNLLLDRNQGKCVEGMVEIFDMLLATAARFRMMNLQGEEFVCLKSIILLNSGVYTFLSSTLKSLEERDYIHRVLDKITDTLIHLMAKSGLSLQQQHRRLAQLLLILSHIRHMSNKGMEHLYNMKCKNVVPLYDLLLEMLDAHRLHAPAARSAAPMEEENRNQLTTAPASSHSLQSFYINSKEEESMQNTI
# Outline: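 Readout: fluorescent reporter-transcript fragments resolved by capillary electrophoresis after RT-PCR and HpaI cut. Chicken ERa-Gal4 fusion in transiently transfected HepG2, dosed for 24 h; activity taken as increase over DMSO baseline.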
# [12] = biological target: Luciferin 4-monooxygenase (Photinus pyralis) (UniProt P08659); experiment: CCTE_Simmons_QuantiLum_inhib_2: CCTE's Firefly Luciferase Inhibition Assay, Simmons Lab (AID 2283767)
# Luciferin 4-monooxygenase (Photinus pyralis), sequence (P08659 whole entry, looked up): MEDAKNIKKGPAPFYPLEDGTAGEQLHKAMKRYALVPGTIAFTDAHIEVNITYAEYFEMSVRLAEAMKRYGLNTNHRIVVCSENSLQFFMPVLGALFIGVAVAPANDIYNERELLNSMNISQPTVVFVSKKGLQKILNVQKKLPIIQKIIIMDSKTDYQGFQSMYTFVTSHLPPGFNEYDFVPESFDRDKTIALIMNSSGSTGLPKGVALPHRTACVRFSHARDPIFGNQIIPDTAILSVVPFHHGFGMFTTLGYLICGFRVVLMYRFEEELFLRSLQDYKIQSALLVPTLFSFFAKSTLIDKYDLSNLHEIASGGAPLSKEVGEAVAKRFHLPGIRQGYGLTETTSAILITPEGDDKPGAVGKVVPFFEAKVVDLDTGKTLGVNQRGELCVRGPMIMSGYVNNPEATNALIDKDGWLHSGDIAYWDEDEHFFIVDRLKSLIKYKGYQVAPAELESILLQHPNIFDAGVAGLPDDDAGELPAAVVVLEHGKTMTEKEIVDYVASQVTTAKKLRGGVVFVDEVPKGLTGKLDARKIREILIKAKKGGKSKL
# Outline: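 Eight test concentrations, 5 nM up to 87.5 uM final, preincubated 30min at 37C in the dark with purified luciferase (0.5% DMSO final). Detection reagent (150uM D-luciferin, 147uM dATP, 75uM CoA, pH 7.8) injected per well before kinetic luminescence read; three replicates.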
smiles,measurement,setting,value
Cc1cc(Cl)ccc1OC(C)C(=O)O (stereo not given),outcome,[1],inactive
same,outcome,[2],inactive
CCC[CH2][Sn]([Cl])([Cl])[CH2]CCC,AC50,[1],4.16 µM (active)
same,AC50,[3],3.75 µM (active)
same,AC50,[2],1.09 µM (active)
CC(C)(C#N)N=NC(C)(C)C#N,outcome,[2],inactive
CNC(=O)O/N=C/C(C)(C)S(C)(=O)=O,outcome,[1],inactive
same,outcome,[3],inactive
same,outcome,[2],inactive
same,outcome,AR (gene 367) [4],inactive
Cc1cc(Cl)ccc1OCCCC(=O)O,outcome,[1],inactive
same,outcome,[3],inactive
same,outcome,AR (gene 367) [4],inactive
CC(=Cc1ccccc1)[N+](=O)[O-],AC50,[1],13.5 µM (active)
same,AC50,[3],6.31 µM (active)
same,AC50,[2],11.5 µM (active)
same,AC50,AR (gene 367) [4],6.33 µM (active)
CCCCCCCCCCCCN(C)C,outcome,[1],inactive
same,outcome,[3],inactive
same,outcome,[2],inactive
CCOCn1c(-c2ccc(Cl)cc2)c(C#N)c(Br)c1C(F)(F)F,AC50,[1],6.93 µM (active)
same,AC50,[3],7.97 µM (active)
same,AC50,[2],50 µM (active)
Oc1c(Br)cc(Br)cc1Br,outcome,[3],inactive
same,outcome,[2],inactive
O=S1OC[C@@H]2[C@H](CO1)[C@]1(Cl)C(Cl)=C(Cl)[C@@]2(Cl)C1(Cl)Cl (stereo not given in full),outcome,[1],inactive
same,outcome,[3],inactive
same,AC50,[2],50 µM (active)
same,outcome,AR (gene 367) [4],inactive
OCCCCO,outcome,[1],inactive
O=[N+]([O-])c1ccc(Cl)c([N+](=O)[O-])c1,AC50,[1],22.3 µM (active)
same,AC50,[2],1.55 µM (active)
same,outcome,AR (gene 367) [5],inactive
same,AC50,[6],16.5 µM (active)
same,AC50,AR (gene 367) [4],24.8 µM (active)
COc1nn(C(=O)NS(=O)(=O)c2ccccc2OC(F)(F)F)c(=O)n1C,outcome,[1],inactive
same,outcome,[3],inactive
same,outcome,[2],inactive
CCN(CC)C(=O)C(Cl)=C(C)OP(=O)(OC)OC,AC50,[2],25.8 µM (active)
CC(O)(CS(=O)(=O)c1ccc(F)cc1)C(=O)Nc1ccc(C#N)c(C(F)(F)F)c1 (stereo not given),AC50,[1],44 µM (active)
same,outcome,[1],inactive
same,AC50,[3],21.4 µM (active) and 9.65 µM (active)
same,outcome,[2],inactive
same,outcome,[7],inactive
same,outcome,[8],inactive
same,outcome,[9],inactive
same,outcome,[10],inactive
same,outcome,[11],inactive
CCC[CH2][Sn]([CH2]CCC)([CH2]CCC)[CH2]CCC,AC50,[3],29.9 µM (active)
same,AC50,[2],22 µM (active)
CCOc1ccc(N)cc1,outcome,[12],inactive
same,outcome,[2],inactive
CC(C)N(C(=O)CCl)c1ccccc1,AC50,[1],24.2 µM (active)
same,AC50,[3],16.6 µM (active)
same,AC50,[2],18.5 µM (active)
same,outcome,AR (gene 367) [5],inactive
O=C(O)COc1cc(Cl)c(Cl)cc1Cl,outcome,AR (gene 367) [5],inactive
[Cl][Sn]([c]1ccccc1)([c]1ccccc1)[c]1ccccc1,outcome,[7],inactive
same,outcome,[11],inactive
O=c1oc2ccccc2c(O)c1C(CC(O)c1ccc(-c2ccc(Br)cc2)cc1)c1ccccc1 (stereo not given),outcome,[10],inactive
